Experiment [1] in a line: anti-His antibody binders, primary screen, artefact control for SMM control protein annotation, biochemical, small-molecule microarray, 635 nm fluorescence (AID 1128).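 Further: score merges feature fluorescence with signal-to-noise for each printed compound spot.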 The following applies: anti-His Alexa647 antibody binding, higher = more signal.
In experiment [2] the test system is Human papillomavirus type 1a E7 protein (residues 1-88). Description: HPV1a E7 small-molecule binders, primary screen, biochemical, small-molecule microarray, residues 1-88, 635 nm (AID 1129). The following applies: small-molecule microarray binding, fluorescence 635 nm; higher = more signal.
Experiment [3] has as its target Focal adhesion kinase 1 (Homo sapiens) (UniProt Q05397). The experiment is described as follows: small-molecule microarray binders of FAK, primary screen, biochemical, 635/667 nm fluorescence, BSA, DTT (AID 1130).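 Further: composite of spot emission at 667 nm and signal to noise over triplicate slides.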 The following applies: PTK2 binding, 635 nm fluorescence, higher = more signal.
In experiment [4] the test system is Fibrinogen (Alexa647-labelled). The experiment is described as follows: fibrinogen binders on compound microarrays, profiling panel, artefact control for SMM control-protein annotation, biochemical, small-molecule microarray, 635/667 nm fluorescence (AID 1131).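 Further: z-score merges 667 nm fluorescence with per-spot signal-to-noise over triplicate slides.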 The following applies: fibrinogen-A647 binding fluorescence, higher = more signal.
The target in experiment [5] is Follistatin (Homo sapiens) (UniProt P19883). The experiment is described as follows: follistatin binders on small-molecule microarrays, primary screen, biochemical, small-molecule microarray, 635/667 nm fluorescence (AID 1132). The following applies: FST binding, 635 nm fluorescence, higher = more signal.
For experiment [6], the target named is Fibroblast growth factor 2 (Homo sapiens) (UniProt P09038). Description: FGF2 binders on small-molecule microarrays, primary screen, biochemical, small-molecule microarray, 635/667 nm fluorescence (AID 1133). The following applies: small-molecule microarray binding, FGF2, fluorescence 635/667; higher = more signal.
A short description of experiment [7]: mitochondrial membrane potential change in A549 cells, profiling panel, cell-based, JC-1 fluorescence, basal, 24 h, 100 nL (AID 1138).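 Further: A549 lung adenocarcinoma cells under basal conditions with no added stimulus; test concentration not given here.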 The following applies: higher = more signal.
For a further experiment, the system named is Lefty1. Description: Lefty1 binders on small-molecule microarrays, primary screen, biochemical, small-molecule microarray, 635/667 nm fluorescence (AID 1139). The following applies: small-molecule microarray binding, fluorescence 635/667; higher = more signal.
The test system of experiment [8] is wheat germ agglutinin (Triticum aestivum), Alexa647-labelled. The experiment is described as follows: wheat germ agglutinin binders on compound microarrays, profiling panel, artefact control for SMM control-protein annotation, biochemical, small-molecule microarray, 635/667 nm fluorescence (AID 1140).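 Further: score merges 667 nm feature emission with signal to noise over triplicate slides.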 The following applies: WGA-A647 binding, 635 nm fluorescence, higher = more signal.

The target of experiment [9] is Luciferin 4-monooxygenase (Photinus pyralis) (UniProt P08659). The experiment is described as follows: firefly luciferase enzyme inhibitors, primary screen, biochemical, luminescence, purified enzyme, 2006 set (AID 1141).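 Further: cell-free assay with purified firefly luciferase at 100 ng per well in PBS; test concentration not given here.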 The following applies: SteadyGlo luminescence, 30 min, higher = more signal, called active from +8 up or from −8 down.
The subject of experiment [10] is Wnt5a (protein binding on small-molecule microarray). Description: Wnt5a binders on small-molecule microarray, primary screen, biophysical, 635/667 nm fluorescence (AID 1142).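 Further: fluorescence read at 667 nm with signal to noise per printed feature.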 The following applies: 635 nm fluorescence, higher = more signal.
Experiment [11] can be described thus: cell viability in Huh7 cells, primary screen, cytotoxicity control for HCV replication inhibitor project, CellTiter-Glo luminescence, basal, 48 h (AID 1143).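 Further: Huh7 hepatoma cells carrying a hepatitis C replication reporter with no stimulus; test concentration not given here.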 The following applies: Huh7 HCV replicon, higher = more signal, called active from +8 up or from −8 down.
Experiment [12] can be described thus: P. aeruginosa biofilm formation inhibitors, primary screen, PAO1 strain, BacTiter-Glo luminescence, LB-PBS (AID 1144). The following applies: 12 h, higher = more signal.
The nature of experiment [13]: CREB reporter modulators without forskolin, primary screen, cell-based, PC12, CRE-LacZ reporter, unstimulated (AID 1145). The following applies: no forskolin, luminescence, 4.5 h, higher = more signal, called active from +8 up or from −8 down.
Experiment [14] in a line: CREB reporter modulators under forskolin, primary screen, cell-based, PC12, CRE-LacZ reporter, forskolin-stimulated (AID 1146).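 Further: PC12 cells with 6xCRE LacZ reporter stimulated by forskolin 10 µM; beta-galactosidase reporter signal reflecting CREB driven transcription.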 The following applies: luminescence, 4.5 h, higher = more signal, called active from +8 up or from −8 down.
Experiment [15] addresses Streptavidin (Streptomyces avidinii) (UniProt P22629). Description: streptavidin binders on small-molecule microarray, primary screen, artefact control for SMM compound annotation, biophysical, 635/667 nm fluorescence (AID 1147).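 Further: signal reflects streptavidin binding to arrayed compounds as a control protein.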 The following applies: streptavidin binding, higher = more signal.
Experiment [16] is described as follows: small-molecule binders of probe aInhba, primary screen, biochemical, small-molecule microarray, 635/667 nm fluorescence (AID 1148).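 Further: score merges 667nm spot fluorescence with signal-to-noise for antibody binding to printed compounds.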 The following applies: higher = more signal.
Experiment [17] deals with Torsin-1A (Homo sapiens) (UniProt O14656). The experiment is described as follows: torsin A binders from cell lysate, primary screen, small-molecule microarray, wild-type, 635/667 nm (AID 1149). The following applies: COS7 hTOR1A-WT lysate, 635 nm fluorescence, higher = more signal.
Experiment [18] shares this target. Description: small-molecule binders of mutant TOR1A in lysate, primary screen, cell lysate, small-molecule microarray, COS7 lysate, 635/667 nm fluorescence (AID 1150).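 Further: score pools 667 nm emission and signal to noise measuring lysate protein binding.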 The following applies: COS7 hTOR1A mutant lysate, 635 nm fluorescence, higher = more signal.
The subject of experiment [19] is Sonic hedgehog protein (Shh). The experiment is described as follows: small-molecule binders of Shh protein, primary screen, biochemical, small-molecule microarray, 635/667 nm fluorescence (AID 1151).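 Further: Shh protein binding to compounds spotted on small-molecule microarray slides; score combines spot fluorescence intensity with signal-to-noise across triplicate slides.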 The following applies: small-molecule microarray binding, 635 nm fluorescence; higher = more signal.

Active and inactive are the calls of the source. Unless noted, how the calls were made is not given here.

Chain of Luciferin 4-monooxygenase (Photinus pyralis) (P08659 whole entry, looked up): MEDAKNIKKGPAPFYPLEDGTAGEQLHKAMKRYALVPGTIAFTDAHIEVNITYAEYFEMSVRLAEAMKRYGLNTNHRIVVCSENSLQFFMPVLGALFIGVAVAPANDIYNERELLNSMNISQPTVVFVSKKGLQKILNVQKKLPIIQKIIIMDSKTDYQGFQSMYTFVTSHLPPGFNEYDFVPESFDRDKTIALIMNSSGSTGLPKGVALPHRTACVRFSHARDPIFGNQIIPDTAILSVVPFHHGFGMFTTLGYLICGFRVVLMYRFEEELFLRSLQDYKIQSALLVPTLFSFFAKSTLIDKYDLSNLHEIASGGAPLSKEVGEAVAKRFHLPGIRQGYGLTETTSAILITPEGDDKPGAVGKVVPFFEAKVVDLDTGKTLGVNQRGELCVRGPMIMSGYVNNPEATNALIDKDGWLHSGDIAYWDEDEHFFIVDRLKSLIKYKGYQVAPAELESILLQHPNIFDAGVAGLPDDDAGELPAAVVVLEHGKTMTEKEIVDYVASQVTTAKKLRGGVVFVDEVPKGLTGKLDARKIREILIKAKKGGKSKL
Chain of Streptavidin (Streptomyces avidinii) (P22629 whole entry, looked up): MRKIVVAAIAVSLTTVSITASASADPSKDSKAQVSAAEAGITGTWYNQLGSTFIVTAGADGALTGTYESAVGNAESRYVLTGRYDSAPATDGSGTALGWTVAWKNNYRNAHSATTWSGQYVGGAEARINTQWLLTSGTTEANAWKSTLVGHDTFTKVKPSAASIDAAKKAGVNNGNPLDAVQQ
Chain of Torsin-1A (Homo sapiens) (O14656 whole entry, looked up): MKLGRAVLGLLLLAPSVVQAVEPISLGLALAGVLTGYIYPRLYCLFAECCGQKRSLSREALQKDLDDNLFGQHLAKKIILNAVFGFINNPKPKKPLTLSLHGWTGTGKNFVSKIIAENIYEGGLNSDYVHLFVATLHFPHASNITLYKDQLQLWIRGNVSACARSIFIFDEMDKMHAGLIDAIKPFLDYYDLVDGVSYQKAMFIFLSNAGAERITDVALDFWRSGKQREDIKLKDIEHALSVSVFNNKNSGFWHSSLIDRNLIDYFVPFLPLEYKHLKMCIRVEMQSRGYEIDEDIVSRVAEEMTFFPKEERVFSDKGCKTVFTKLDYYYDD
Chain of Fibroblast growth factor 2 (Homo sapiens) (P09038 whole entry, looked up): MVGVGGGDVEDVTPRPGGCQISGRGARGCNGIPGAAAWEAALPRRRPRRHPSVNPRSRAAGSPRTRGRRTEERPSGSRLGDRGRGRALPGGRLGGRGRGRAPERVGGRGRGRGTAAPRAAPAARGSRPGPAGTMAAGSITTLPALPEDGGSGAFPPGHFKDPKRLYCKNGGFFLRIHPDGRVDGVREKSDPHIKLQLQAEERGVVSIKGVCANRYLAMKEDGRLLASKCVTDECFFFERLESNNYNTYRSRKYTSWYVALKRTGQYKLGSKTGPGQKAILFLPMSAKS
Chain of Follistatin (Homo sapiens) (P19883 whole entry, looked up): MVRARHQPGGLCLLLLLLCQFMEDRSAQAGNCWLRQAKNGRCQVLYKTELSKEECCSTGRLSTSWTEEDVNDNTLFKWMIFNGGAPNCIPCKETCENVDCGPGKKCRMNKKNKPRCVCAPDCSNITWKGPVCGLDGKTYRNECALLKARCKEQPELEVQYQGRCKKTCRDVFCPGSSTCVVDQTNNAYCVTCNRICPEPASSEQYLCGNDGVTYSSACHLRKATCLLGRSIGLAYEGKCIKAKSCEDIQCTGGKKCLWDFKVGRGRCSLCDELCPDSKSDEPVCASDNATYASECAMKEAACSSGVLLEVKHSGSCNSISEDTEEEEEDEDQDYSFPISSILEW
Chain of Focal adhesion kinase 1 (Homo sapiens) (Q05397 whole entry, looked up): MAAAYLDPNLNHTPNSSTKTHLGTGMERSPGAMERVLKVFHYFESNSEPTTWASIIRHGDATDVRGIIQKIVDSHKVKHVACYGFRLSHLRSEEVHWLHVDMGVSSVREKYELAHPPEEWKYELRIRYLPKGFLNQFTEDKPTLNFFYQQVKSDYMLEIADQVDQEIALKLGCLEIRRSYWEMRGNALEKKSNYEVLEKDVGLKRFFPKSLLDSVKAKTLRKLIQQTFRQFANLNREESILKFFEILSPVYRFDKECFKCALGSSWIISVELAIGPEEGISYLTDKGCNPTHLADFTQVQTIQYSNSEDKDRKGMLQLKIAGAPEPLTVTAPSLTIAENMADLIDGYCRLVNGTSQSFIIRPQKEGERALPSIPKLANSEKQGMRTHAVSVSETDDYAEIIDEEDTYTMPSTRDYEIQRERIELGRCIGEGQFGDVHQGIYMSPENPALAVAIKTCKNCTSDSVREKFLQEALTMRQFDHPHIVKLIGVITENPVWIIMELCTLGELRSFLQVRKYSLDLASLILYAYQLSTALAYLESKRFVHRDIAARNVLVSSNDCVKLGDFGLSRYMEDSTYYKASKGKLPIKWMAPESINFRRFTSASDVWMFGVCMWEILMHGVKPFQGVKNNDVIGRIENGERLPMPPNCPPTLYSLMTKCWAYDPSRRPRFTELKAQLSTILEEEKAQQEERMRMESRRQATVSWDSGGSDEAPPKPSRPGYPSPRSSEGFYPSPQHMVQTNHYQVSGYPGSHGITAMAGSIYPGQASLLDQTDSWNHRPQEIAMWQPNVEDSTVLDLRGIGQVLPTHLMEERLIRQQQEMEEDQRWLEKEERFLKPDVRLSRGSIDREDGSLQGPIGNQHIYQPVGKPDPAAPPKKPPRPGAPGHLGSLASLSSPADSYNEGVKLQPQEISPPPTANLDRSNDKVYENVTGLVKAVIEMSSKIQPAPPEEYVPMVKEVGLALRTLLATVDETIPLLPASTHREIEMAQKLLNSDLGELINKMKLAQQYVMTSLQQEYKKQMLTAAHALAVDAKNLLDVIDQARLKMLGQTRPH

Take `CCOC(=O)[C@H](Cc1ccccc1)NC(=O)CCC1CC(OC(=O)NCc2cccc3ccccc23)CC2(CCCC(COC(=O)NCc3cccc(C(F)(F)F)c3)O2)O1` (stereo not given in full): the composite z-score in experiment [1] was 0.419; in [2], 0.565; in [3] it was 0.219; in [4], 0.193; in [5] it was -0.0637; in experiment [6], 0.0858. Further, the composite z-score in the experiment on Lefty1 is 0.0217; in [8], 0.0961; in experiment [10] it was -0.0693; in experiment [15], 0.339; in experiment [16], -0.0375; in the experiment with Torsin-1A (Homo sapiens) [17] it was -0.347. Also, the composite z-score was -0.385 with Torsin-1A (Homo sapiens) [18] and 0.0624 in experiment [19]. In addition, the z-score in [7] was 1.94; in [9], -0.114 (inactive); in experiment [11] it was -0.816 (inactive); in experiment [12], -0.641 (inactive); in experiment [13] it was 4.81 (inactive); in experiment [14], -0.0734 (inactive).
Turning to `CCO[C@H](c1cc(OC)cc([N+](=O)[O-])c1OC)[C@H](C)C=CCC(=O)OC`, the composite z-score was 0.051 in [1]; -0.467 in [2]; -0.361 in [3]; -0.364 in experiment [4]; 0.66 in [5]; 0.479 in experiment [6]. The composite z-score is 0.747 in the experiment on Lefty1; 0.0356 in experiment [8]; -0.151 in experiment [10]; 0.0571 in experiment [15]; -0.183 in experiment [16]; 0.636 with Torsin-1A (Homo sapiens) [17]. Moreover, the composite z-score with Torsin-1A (Homo sapiens) [18] was determined as 0.192; in experiment [19], 1.7. Further, the z-score in [7] was 0.347; in experiment [9], -0.734 (inactive); in [11], 0.0843 (inactive); in [12] it was -0.0286 (inactive); in [13], -0.0684 (inactive); in experiment [14] it was -0.893 (inactive).
In the case of `O=C1CCCC=C1C(CCc1ccccc1)OC(=O)c1ccc(Br)cc1` (stereo not given), the composite z-score in [1] is 0.0508; in experiment [2] it was -0.757; in experiment [3], -0.0417; in experiment [4], -0.612; in experiment [5], 0.0148; in experiment [6], 0.0039. Besides, the composite z-score in the experiment with Lefty1 is 0.167; in experiment [8], -0.254; in experiment [10] it was -0.223; in experiment [15], 0.0598; in [16] it was -0.218; in the experiment with Torsin-1A (Homo sapiens) [17] it was -0.249. The composite z-score is 0.0696 with Torsin-1A (Homo sapiens) [18] and -0.115 in [19]. The z-score in [7] was -0.65; in [9] it was 0.063 (inactive); in experiment [11] it was -3.61 (inactive); in [12], 0.96 (inactive); in experiment [13] it was 0.111 (inactive); in [14] it was 0.171 (inactive).
For `C[C@@H]1CC[C@H]2C(=O)O[C@@H](COc3ccc(C(C)(C)C)cc3)CN2[C@@H]1c1ccc(Br)cc1`, the composite z-score is 2.71 in experiment [1]; -0.741 in experiment [2]; 0.225 in experiment [3]; 0.172 in experiment [4]; -0.0473 in [5]; -0.62 in experiment [6]. Moreover, the composite z-score was -0.255 with Lefty1; -0.383 in experiment [8]; -0.176 in [10]; -0.259 in experiment [15]; -0.0987 in experiment [16]; -0.351 with Torsin-1A (Homo sapiens) [17]. Also, the composite z-score was -0.188 in the experiment with Torsin-1A (Homo sapiens) [18] and -0.445 in experiment [19]. In addition, the z-score in experiment [7] was 0.841; in experiment [9], -0.864 (inactive); in experiment [11] it was 0.301 (inactive); in experiment [12], 0.256 (inactive); in experiment [13], 0.764 (inactive); in experiment [14], 0.403 (inactive).
In the case of `O=C1[C@H]2[C@H]3[C@H](O)[C@H](O)CC(=NOCc4ccccc4)[C@@H]3CC[C@H]2C(=O)N1c1ccc(F)cc1F`, the composite z-score in experiment [1] was -0.0523; in experiment [2] it was -0.406; in [3], 0.757; in experiment [4], 0.416; in [5], 0.072; in experiment [6], 0.359. The composite z-score is -0.0459 in the experiment with Lefty1; -0.141 in experiment [8]; -0.0167 in experiment [10]; 0.0494 in [15]; -0.104 in experiment [16]; -0.111 in the experiment with Torsin-1A (Homo sapiens) [17]. Besides, the composite z-score with Torsin-1A (Homo sapiens) [18] was -0.153; in experiment [19] it was 0.068. The z-score in experiment [7] was -0.332; in experiment [9], 0.0336 (inactive); in experiment [11] it was -1.69 (inactive); in [12], -1 (inactive); in experiment [13], -0.469 (inactive); in experiment [14] it was -0.445 (inactive).
On to `C=CC[C@@H]1C=C[C@H](ON=C(C)CCC(=O)OC[C@H]2O[C@H](c3ccccc3)C=C[C@@H]2Oc2ccc(OC)cc2)[C@@H](CO)O1`, for which the composite z-score in experiment [1] is 0.14; in experiment [2] it was -0.214; in experiment [3] it was 0.261; in [4] it was -1.43; in experiment [5], -0.398; in experiment [6], 0.121. The composite z-score in the experiment on Lefty1 is 0.443; in [8] it was 0.104; in experiment [10], -0.278; in experiment [15], -0.586; in experiment [16], -0.128; in the experiment with Torsin-1A (Homo sapiens) [17], -0.957. Moreover, the results for the composite z-score (with Torsin-1A (Homo sapiens) [18]; in [19]) were -0.587 and -0.317, respectively. The z-score was -0.217 in experiment [7]; -0.506 (inactive) in experiment [9]; -1.08 (inactive) in experiment [11]; -0.743 (inactive) in [12]; -0.24 (inactive) in [13]; -0.24 (inactive) in [14].
For `C[C@H](ON=C1[C@H]2CCn3c(=O)n(-c4ccccc4)c(=O)n3[C@H]2[C@H](O)[C@@H]2O[C@H]12)c1cn([C@H](CO)Cc2ccccc2)nn1`, the composite z-score is -0.692 in experiment [1]; 0.588 in experiment [2]; 0.273 in experiment [3]; 0.985 in experiment [4]; 0.3 in experiment [5]; 0.646 in [6]. Moreover, the composite z-score in the experiment with Lefty1 is 0.572; in [8], 0.742; in experiment [10] it was 0.087; in [15], 1.19; in experiment [16] it was -0.154; with Torsin-1A (Homo sapiens) [17] it was 0.421. The composite z-score with Torsin-1A (Homo sapiens) [18] turned out to be 0.295; in experiment [19], 0.248. Moreover, the z-score in experiment [7] is -0.717; in [9], -0.0281 (inactive); in experiment [11] it was 1.92 (inactive); in [12] it was 0.285 (inactive); in experiment [13] it was -0.324 (inactive); in experiment [14], 0.578 (inactive).
As for `Cc1cc2c(nc1C)CCCN2CC(O)CN1CCCc2nc(C)c(C)cc21`, the composite z-score in experiment [1] is 1.92; in experiment [2], -0.0317; in experiment [3], 0.281; in experiment [4], -0.575; in experiment [5] it was 0.817; in experiment [6], 1.06. In addition, the composite z-score with Lefty1 came to 0.454; in [8] it was 0.562; in experiment [10] it was 0.424; in [15], 0.209; in experiment [16] it was 0.141; in the experiment with Torsin-1A (Homo sapiens) [17], 0.482. In addition, the composite z-score is 1.95 with Torsin-1A (Homo sapiens) [18] and 0.639 in [19]. Further, the z-score was -0.685 in [7]; 0.723 (inactive) in [9]; 0.135 (inactive) in [11]; 0.051 (inactive) in experiment [12]; -0.704 (inactive) in experiment [13]; -0.875 (inactive) in experiment [14].

These data come from PubChem BioAssay.
